# Source: PubChem
# The full list was thinned out, with hits kept by preference.
# ALOX12 inh: ALOX12 (human) lipoxygenase inhibition. P18054. Potency, µM (series often up to 108 µM), without a hit: top-dose activity change, negative = inhibition, most hits filed as inhibitors. purified 12hLO, xylenol orange hydroperoxide absorbance. actives 1.1% (n = 580,000); note: potency is the fitted concentration of half-maximal effect
# Target sequence (P18054 whole entry, looked up): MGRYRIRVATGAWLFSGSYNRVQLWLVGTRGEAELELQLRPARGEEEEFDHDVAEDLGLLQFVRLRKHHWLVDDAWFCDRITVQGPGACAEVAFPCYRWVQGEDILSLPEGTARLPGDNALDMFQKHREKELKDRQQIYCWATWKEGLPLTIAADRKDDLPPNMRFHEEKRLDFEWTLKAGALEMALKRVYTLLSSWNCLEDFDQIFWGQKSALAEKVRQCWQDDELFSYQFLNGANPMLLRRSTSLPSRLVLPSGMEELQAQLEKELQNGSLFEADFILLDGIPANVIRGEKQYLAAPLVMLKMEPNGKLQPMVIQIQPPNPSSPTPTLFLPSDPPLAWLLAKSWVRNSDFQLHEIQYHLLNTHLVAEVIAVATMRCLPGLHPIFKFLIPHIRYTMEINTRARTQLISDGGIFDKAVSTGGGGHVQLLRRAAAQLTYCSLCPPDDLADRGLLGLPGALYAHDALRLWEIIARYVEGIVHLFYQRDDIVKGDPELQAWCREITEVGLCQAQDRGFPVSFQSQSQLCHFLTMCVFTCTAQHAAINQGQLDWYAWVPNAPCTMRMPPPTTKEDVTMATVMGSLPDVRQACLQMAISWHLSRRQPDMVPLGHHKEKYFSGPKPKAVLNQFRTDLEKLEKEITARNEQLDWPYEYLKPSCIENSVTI
#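 Purified human 12hLO at 150 nM in 25 mM Hepes, 0.01% Triton X-100, pH 7.0, preincubated 15 min at room temperature with compound. Reaction started with 40 uM arachidonic acid, 30 min at room temperature. Hydroperoxide measured by Fe-xylenol orange, 573/405 nm absorbance ratio.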
# IL-1B inflam inh: inhibitors of inflammasome signaling (IL-1 beta secretion). THP-1 LPS/ATP IL-1B secretion, AlphaLISA, 16 h; active compounds read low. activity change, % at 57.5 µM. actives 4.7% (n = 360,000). AID 743279; in the data active = activity change below about -50%; inconclusive = mostly about -30% to -49%
#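 Secreted IL-1B measured by AlphaLISA bead assay after 16 h compound exposure of THP-1 cells; compounds (final up to 57.5 uM) added 1 h before LPS (250 ng/mL) and ATP (1.25 mM) stimulation; lower signal means less secretion.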
# DT40 TDP1 no CPT: qHTS for Inhibitors of human tyrosyl-DNA phosphodiesterase 1 (TDP1): qHTS in cells in absence of CPT; DT40 Tdp1-/- hTDP1 cells, no CPT, ATP luminescence, 48 h; Potency, µM (titrated, usually from 46.2 µM), without a hit: at the top dose activity change, negative = growth inhibition, hits mostly inhibitors; actives 15% (n = 420,000); note: potency is the fitted concentration of half-maximal effect; nearly all actives have a fitted effect of over 55% in size
#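 Readout: luminescence from CellTiter-Glo after 30 min in the dark at RT. Cells: DT40 Tdp1-/- with stable hTDP1, 400/well. Exposure: compounds alone, ≥48 hr, 37 °C.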
# TDP1 cell CPT: growth inhibition of DT40 Tdp1-/-;hTDP1 cells with camptothecin (screen for TDP1 inhibitors); chicken DT40 Tdp1-/-;hTDP1 cells + 20 nM CPT, ATP luminescence, 48 h; Potency, µM (series often up to 46.2 µM), for the others: top-dose activity change, negative = growth inhibition, usual class: inhibitors; actives 12% (n = 420,000); note: potency is the fitted concentration of half-maximal effect; nearly all actives have a fitted effect of over 55% in size
#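 Chicken DT40 Tdp1-/- cells complemented with human TDP1, 400 cells/well, exposed to compounds plus 20 nM camptothecin for at least 48 h at 37 C; viability read as ATP content by CellTiter-Glo luminescence.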
# HT1080 IDH1KD tx: toxicity to HT-1080 IDH1 knockdown cells (counter line) | HT-1080 IDH1 knockdown viability, ATP luminescence, 48 h | Potency, µM (titrated, usually from 46.1 µM), inactives show top-dose activity, negative = toxicity, actives largely listed as cytotoxic | actives 2% (n = 360,000) | AID 686971;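 note: potency is the fitted concentration of half-maximal effect; 0% = DMSO wells and -100% = cell-free medium wells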
#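 Luminescent ATP read-out (CellTiter-Glo, 10 min at room temperature) after 48 h compound exposure at 37 °C gave viability of IDH1-knockdown HT-1080 cells. Activity was normalised to DMSO and cell-free wells, then fitted as concentration-response curves.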
# HT1080-NT tox: kills 2HG-producing HT-1080-NT fibrosarcoma cells | AID 686970 | Potency, µM (top dose mostly 46.1 µM), without a hit: top-dose activity, negative = less viability, hits mostly cytotoxic | actives 1.6% (n = 360,000) | HT-1080-NT fibrosarcoma viability, CellTiter-Glo ATP luminescence, 48 h;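 note: NT is the 2HG producing partner of a matched IDH1 knockdown line; potency is the fitted concentration of half-maximal effect; 0% = DMSO-treated cells and -100% = media-only wells without cells; nearly all actives have a fitted effect of over 55% in size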
#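 A 48-hour cytotoxicity screen used HT-1080-NT cells plated 2 hours before compound delivery. ATP-based CellTiter-Glo luminescence measured viability, normalized to DMSO and no-cell controls.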
# * hit, by the source's call; ? = inconclusive; / = not tested or not shown; ! = a repeat was not active; [ ] = another dose, or the depositor's remark. Unless noted, calls come from the whole dose curve; as a rule, active = well fitted curve in the direction sought with a large enough effect; inconclusive = small, poorly fitted or top-dose-only effect, or another doubt; inactive = no such curve, though single readings can be large; an effect the other way counts as inactive or inconclusive. Unless noted, % is set by controls: 0 for no effect and ±100 for the full control effect.
SMILES,ALOX12 inh,IL-1B inflam inh,DT40 TDP1 no CPT,TDP1 cell CPT,HT1080 IDH1KD tx,HT1080-NT tox
CCOC(=O)c1cccc(NC(=O)Cn2c(=O)c3cccn3c3ccccc32)c1,-18.9%,/,?,?,/,/
CCCOc1cccc(C(=O)NC(=S)Nc2cccc(NC(=O)c3ccccc3Cl)c2)c1,12.6µM*,-7.4,?,?,-13.2%,-3.8%
Cc1ccc(Oc2ccc(NS(=O)(=O)c3cccc(C(=O)O)c3)cc2)cc1,-2.7%,28.5,7.31µM*,-2.7%,-3.7%,-4.7%
CCOC(=O)c1c(C)[nH]c(C(=O)NNC(=O)c2ccccc2)c1C,6.4%,-1.6,-7.2%,-10.8%,17.1%,7.9%
CCNC(=O)c1cccnc1OC1CCN(C(=O)CC2CCCCC2)C1 (configuration not stated),-3.1%,/,/,/,/,/
O=C(CN1C(=O)C(=O)c2ccccc21)OCN1C(=O)c2ccccc2C1=O,-13.0%,11.9,-7.8%,-4.9%,-0.3%,6.0%
O=C(Cc1ccccc1F)Nc1ccc(SC(F)F)cc1,0.4%,-55.4*,?,?,-5.4%,-2.9%
C[C@H]1[C@@H]2[C@@H](O)C([C@H](C)C(=O)NCc3ccccn3)CC[C@@]2(C)CC[C@@H]1NC(=O)c1ccc(C#N)cc1 (some centres not stated),59.9%,/,/,/,/,/
CCc1cccc(C)c1N=Cc1c(O)c2ccccc2oc1=O,25.6%,-1.5,-2.7%,-25.1%,?,?
NC(N)=NN=Cc1ccnc2ccccc12,?,-104.1*,?,14.6µM*,-13.7%,-8.2%
CCCCCc1cc(=O)oc2c(C(CCN3CCCC(C)C3)c3ccc4c(c3)OCO4)c(OC)cc(OC)c12 (configuration not stated),?,-53.5*,?,?,-1.6%,-4.7%
CN(CC1(C)CCOCC1)C(=O)c1ccccc1Cl,23.1%,/,/,/,/,/
O=C(C[n+]1ccccc1)N/N=C/c1cc(Br)cc(Br)c1O,/,85.4,5.4%,8.0%,?,?
CCOc1ccccc1NC(=O)Cn1c(N2CCC(C)CC2)nc(C)cc1=O,27.9%,/,/,/,/,/
Cc1cc(C)c(C)c(S(=O)(=O)NCc2ccc(C(=O)N3CCN(C)CC3)cc2)c1C,0.0%,18.0,-11.1%,-29.1%,-14.8%,2.8%
Cc1occc1C(=O)Nc1cccc(-c2nc(CNC(=O)c3ccc(N4CCCCC4)cc3)c(C)o2)c1,24.7%,/,18.4µM*,?,/,/
CC(=O)Nc1nc2ccccc2n1Cc1ccccc1,7.2%,0.0,?,?,?,?
COc1ccccc1CNC(=O)CSCc1cnn(-c2ccccc2)c1-n1cccc1,-4.3%,-16.9,16.4µM*,?,0.6%,5.6%
CC1(C(=O)Nc2cccc(F)c2)CCCCC(=O)N1 (configuration not stated),45.9%,/,/,/,/,/
CC(C)c1ccccc1Cc1cc(C(=O)Nc2ccc(S(=O)(=O)c3ccccc3C(C)(C)C)cc2)c(O)c(O)c1O,9.68µM*,/,/,/,/,/
CCNC(=O)c1c(NC(=O)c2nc(S(=O)(=O)CC)ncc2Cl)sc2c1CCCC2,-0.5%,/,0.731µM*,-112.4%,/,/
Cc1ccnc2nc(C(=O)OCC(=O)NC3CCCC(C)C3C)nn12 (configuration not stated),-7.2%,-8.1,1.46µM*,-19.9%,?,-23.7%
COc1cc(NC(=O)c2ccc(N)nc2)cc(C(=O)Nc2cccc(C(F)(F)F)c2)c1,?,-10.8,16.4µM*,?,-14.1%,-6.7%
N#Cc1c(Cl)nsc1NC(=O)c1ccccc1,?,?,8.2µM*,13µM*,13µM*,8.2µM*
CN(CC1CCOCC1)S(=O)(=O)c1ccc(Cl)cc1,-2.3%,/,/,/,/,/
SMILES,ALOX12 inh,IL-1B inflam inh,DT40 TDP1 no CPT,TDP1 cell CPT,HT1080 IDH1KD tx,HT1080-NT tox
COc1cccc2c1ccn2CC(=O)NCC1CCC(C(=O)O)CC1 (configuration not stated),4.7%,/,/,/,/,/
O=S1(=O)CC(N2CCN(Cc3ccccc3F)CC2)CN1Cc1cn(Cc2ccc(F)cc2)nn1 (configuration not stated),-25.0%,-15.9,?,-16.0%,?,-7.1%
CCOc1ccc(CCNC(=O)C(CC(C)C)N2Cc3ccccc3C2=O)cc1OCC (configuration not stated),3.4%,/,9.2µM*,10.3µM*,/,/
Cc1ccc(-c2ccc(/C=N\NC(=O)c3cc4c(ccc5ccccc54)o3)o2)cc1[N+](=O)[O-],482.5%,24.8,9.2µM*,10.3µM*,24.0%,?
O=C1C=C(c2ccc3c(c2)OCO3)C[C@@H](c2ccc(Cl)cc2)C1,-5.3%,36.0,-12.1%,-12.5%,9.8%,-6.2%
CCOC(=O)c1cccc(NC(=O)c2cc3cc4ccc(C)cc4nc3s2)c1,-15.8%,/,14.6µM*,14.6µM*,/,/
N#CC1=C(N)OC2=C(C(=O)CCC2)C1c1ccc(-c2ccccc2)cc1 (configuration not stated),-63.2%,/,/,/,/,/
C#C[C@]1(O)CCC2C3CCC4=CC(=O)CC[C@@H]4C3CC[C@@]21C (some centres not stated),-2.1%,8.1,-26.5%,?,-0.5%,11.8%
O=C(N/N=C/c1ccc(-c2ccc(Cl)c(C(=O)O)c2)o1)c1cc2c(ccc3ccccc32)o1,39.8µM*,2.2,21.7%,23.5%,-24.0%,-15.2%
CC(C)c1ccc(NC(=O)C2CCN(S(=O)(=O)c3ccc4c(c3)NC(=O)CO4)CC2)cc1,-0.2%,-6.3,23.1µM*,?,-16.3%,-17.6%
Cc1nc2ccccc2n1CC(O)COc1ccc(Br)cc1 (configuration not stated),2.6%,?,18.4µM*,?,-14.3%,-20.9%
O=C1C=C(c2cccs2)C[C@H](c2ccccc2)[C@H]1n1nnc([N+](=O)[O-])n1,?,-57.4*,2.91µM*,2.59µM*,2.91µM*,?
O=C1CC2CCN(C(=O)c3ccccc3)CC2CCN1 (configuration not stated),50.1µM*,/,/,/,/,/
Cc1ccc(S(=O)(=O)CCSC(=N)N)cc1,-1.7%,-114.5*,16.4µM*,?,?,?
Cc1ncc([N+](=O)[O-])n1CCOC(=O)c1cc(Cl)cc(Cl)c1N,31.6µM*,14.5,?,-5.3%,-2.8%,-9.9%
